Assay outcomes (PubChem)
The list is a sample of the results.
Tg IFNy HTS: inhibitors of Toxoplasma gondii growth with IFN-gamma | activity change, negative = inhibition, % (concentration not given with the values) | Toxoplasma gondii growth in IFN-gamma-treated host cells; active compounds read low | 3.8% of 69,000 active; in the data active = activity change below about -70%, passing the limit was not always enough;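 also: host cells are HeLa cells infected with Toxoplasma gondii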
Each line names hits and unclear results; the compound was inactive in the other large screens.

COc1cccc(CNC(=O)c2cc3cccnc3n(Cc3ccccc3F)c2=O)c1	none
Cc1ccc(CN2CCN3CC(OCc4cccnc4)CC3C2)s1 (stereo not given)	none
CNC(=O)[C@H]1CC2CN(C(=O)Cc3ccsc3)CC2N1C (stereo not given in full)	none
Cc1cccc(CN2CCC3(CC(NS(=O)(=O)C4CC4)C3)C2)n1 (stereo not given)	none
CC(CCc1ccccc1)NC(=O)c1cc2cccnc2n(Cc2ccc(F)cc2)c1=O (stereo not given)	none
CN1CCN2CCN(Cc3ncc[nH]3)CC2C1=O (stereo not given)	none
CCN(C)c1ncc2c(c1C(=O)O)CCN(C)C2	none
CNC(=O)N[C@@H]1c2cccc(F)c2C2CNCC21 (stereo not given in full)	none
CC(NC(=O)c1cc2cccnc2n(Cc2ccccc2F)c1=O)c1ccccc1 (stereo not given)	none
Cc1cccc2sc(NC(=O)c3cc4cccnc4n(Cc4ccccc4)c3=O)nc12	none
